This is an account of results in PubChem BioAssay.

Values without a mark were called inactive. For some of these results: Measured potencies and affinities stand elsewhere. The source made the active and inactive calls. Unless noted, no rule for the calls is given here.

Assay [1] in a line: antimalarial activity against Dd2 strain (AID 2302;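 active = growth inhibition above 50% at the single 2 µM test dose, taken to imply half-maximal potency below 2 µM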;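 also: 0% = DMSO untreated growth and 100% = chloroquine plus artemisinin killed control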). Particulars: P. falciparum Dd2 in RBCs, LDH growth readout, 72 h; at 2 µM; active compounds read high.
Assay [2] is described as follows: human hepatoma cell viability loss – ATP luminescence, cytotoxicity control for P. falciparum antimalarial project, primary screen (AID 2303;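 active = inhibition above 50%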;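 also: 0% = DMSO wells and 100% = digitonin-killed cells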). Conditions: HepG2 viability, 24-48 h, at 10 µM, active compounds read high.
Assay [3] deals with L-lactate dehydrogenase (Plasmodium falciparum (isolate CDC / Honduras)) (UniProt Q27743). The experiment in a line: PfLDH activity inhibition – cell lysate, 3D7 strain, counter-screen for P. falciparum growth inhibition project (AID 2304).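 Also: 0% = vehicle and 100% = reference inhibitor.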 Conditions: P. falciparum 3D7 crude extract, LDH APAD/NBT absorbance; at 2 µM; active compounds read high. (In general: A counterscreen serves to expose hits that act by an unwanted route or on another target.)
Chain of L-lactate dehydrogenase (Plasmodium falciparum (isolate CDC / Honduras)) (Q27743 whole entry, looked up): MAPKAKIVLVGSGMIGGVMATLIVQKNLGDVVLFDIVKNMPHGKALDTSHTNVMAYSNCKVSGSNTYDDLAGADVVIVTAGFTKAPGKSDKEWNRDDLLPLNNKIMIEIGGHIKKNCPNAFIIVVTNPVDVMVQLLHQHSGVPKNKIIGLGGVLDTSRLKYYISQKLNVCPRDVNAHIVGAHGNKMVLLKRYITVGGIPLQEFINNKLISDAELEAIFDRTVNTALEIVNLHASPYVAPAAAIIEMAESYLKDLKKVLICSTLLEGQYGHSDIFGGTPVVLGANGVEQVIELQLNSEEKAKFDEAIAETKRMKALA

Assay [4] can be described thus: inhibition of 3D7 malaria parasite growth – strain 3D7 (AID 2306).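 Also: 0% = DMSO wells and 100% = chloroquine plus artemisinin control wells.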 Particulars: P. falciparum 3D7 erythrocytic growth, LDH absorbance, 72 h; at 2 µM; active compounds read high.
The target of assay [5] is Calcium-dependent protein kinase 1 (Plasmodium falciparum (isolate 3D7)) (UniProt P62344). Put plainly: PfCDPK1 kinase inhibitors, biochemical, TCAMS library (AID 1159585; cut-off not given, nearly all actives have IC50 up to about 0.98 µM;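 also: inhibitors leave more ATP so luminescence rises with inhibition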). Particulars: recombinant PfCDPK1, Kinase-Glo ATP depletion luminescence. On the technique in general: In Kinase-Glo more light means more ATP remaining.
Chain of Calcium-dependent protein kinase 1 (Plasmodium falciparum (isolate 3D7)) (P62344 whole entry, looked up): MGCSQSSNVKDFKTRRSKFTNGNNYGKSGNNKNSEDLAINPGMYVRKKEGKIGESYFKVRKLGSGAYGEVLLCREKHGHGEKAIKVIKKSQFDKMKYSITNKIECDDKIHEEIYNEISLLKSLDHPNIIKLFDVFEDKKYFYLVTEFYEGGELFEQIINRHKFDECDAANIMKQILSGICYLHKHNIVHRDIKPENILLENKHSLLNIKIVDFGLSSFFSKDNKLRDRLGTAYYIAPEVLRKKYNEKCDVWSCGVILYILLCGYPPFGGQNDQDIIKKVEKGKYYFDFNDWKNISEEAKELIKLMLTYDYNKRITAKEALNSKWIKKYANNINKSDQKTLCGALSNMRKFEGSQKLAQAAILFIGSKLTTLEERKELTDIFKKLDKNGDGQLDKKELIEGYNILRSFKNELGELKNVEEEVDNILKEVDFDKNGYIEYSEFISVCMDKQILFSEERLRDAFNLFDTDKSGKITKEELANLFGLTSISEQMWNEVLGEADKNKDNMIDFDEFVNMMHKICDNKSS
Assay [6] addresses Plasmodium falciparum protein kinase 6 (PK6, PF3D7_1337100) (UniProt Q8IDW1). Put plainly: PfPK6 kinase inhibitors, biochemical, TCAMS library (AID 1159586). Conditions: recombinant PfPK6, Kinase-Glo ATP depletion luminescence.
For assay [7], the target named is Protein kinase 7 (PK7), Plasmodium falciparum 3D7 (PF3D7_0213400) (UniProt Q7YTF7). The experiment in a line: inhibition of Plasmodium PK7 catalytic activity – biochemical, TCAMS antimalarial set, Kinase-Glo luminescence (AID 1159587). Conditions: recombinant PfPK7, Kinase-Glo ATP depletion luminescence.
Chain of Protein kinase 7 (PK7), Plasmodium falciparum 3D7 (PF3D7_0213400) (Q7YTF7 1-343): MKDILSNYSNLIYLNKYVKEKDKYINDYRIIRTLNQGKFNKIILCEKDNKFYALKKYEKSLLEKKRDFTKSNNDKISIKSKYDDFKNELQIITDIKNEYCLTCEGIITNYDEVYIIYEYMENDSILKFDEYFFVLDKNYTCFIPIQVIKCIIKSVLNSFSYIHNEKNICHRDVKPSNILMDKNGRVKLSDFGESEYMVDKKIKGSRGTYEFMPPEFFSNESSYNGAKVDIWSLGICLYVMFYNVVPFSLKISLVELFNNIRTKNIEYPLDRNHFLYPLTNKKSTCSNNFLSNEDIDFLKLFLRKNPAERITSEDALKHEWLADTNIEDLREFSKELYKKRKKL
In assay [8] the target is Calcium-dependent protein kinase 4 (Plasmodium falciparum (isolate 3D7)) (UniProt Q8IBS5). The experiment in a line: PfCDPK4 kinase inhibitors, biochemical, TCAMS library (AID 1159588; cut-off not given, nearly all actives have IC50 up to about 0.91 µM). Conditions: recombinant PfCDPK4, Kinase-Glo ATP depletion luminescence.
Chain of Calcium-dependent protein kinase 4 (Plasmodium falciparum (isolate 3D7)) (Q8IBS5 whole entry, looked up): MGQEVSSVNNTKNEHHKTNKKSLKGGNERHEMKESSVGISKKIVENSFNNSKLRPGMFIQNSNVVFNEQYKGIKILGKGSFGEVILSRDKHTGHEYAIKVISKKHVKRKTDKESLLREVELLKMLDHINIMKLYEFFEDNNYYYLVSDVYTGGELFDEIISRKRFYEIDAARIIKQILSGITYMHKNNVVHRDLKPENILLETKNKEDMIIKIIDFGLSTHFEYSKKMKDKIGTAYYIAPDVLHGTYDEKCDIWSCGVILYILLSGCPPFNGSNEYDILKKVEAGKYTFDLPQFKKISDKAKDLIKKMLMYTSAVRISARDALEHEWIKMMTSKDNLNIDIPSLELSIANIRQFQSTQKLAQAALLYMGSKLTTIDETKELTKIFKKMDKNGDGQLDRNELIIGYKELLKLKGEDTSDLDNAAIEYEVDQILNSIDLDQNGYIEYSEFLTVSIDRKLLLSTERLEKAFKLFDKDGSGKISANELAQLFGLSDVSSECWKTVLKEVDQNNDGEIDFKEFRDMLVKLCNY

Chain of Plasmodium falciparum protein kinase 6 (PK6, PF3D7_1337100) (Q8IDW1 1-305): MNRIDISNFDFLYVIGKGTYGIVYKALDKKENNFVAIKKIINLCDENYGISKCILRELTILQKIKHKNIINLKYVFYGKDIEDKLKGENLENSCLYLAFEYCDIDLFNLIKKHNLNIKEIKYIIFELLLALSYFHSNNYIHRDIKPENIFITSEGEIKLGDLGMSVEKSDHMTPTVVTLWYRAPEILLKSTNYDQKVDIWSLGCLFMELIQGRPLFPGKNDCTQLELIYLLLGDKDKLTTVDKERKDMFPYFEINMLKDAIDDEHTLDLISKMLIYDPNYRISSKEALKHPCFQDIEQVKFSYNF

Usually inhibition stands for the relative decrease from the control value, in per cent. For `COc1cc2c(cc1OC)CC(NCc1ccc(-c3ccc4nc[nH]c4c3)cc1)C2`, the figures for the growth inhibition in assay [1] and in assay [4] were 92% (active) and 97% (active), respectively. Moreover, the inhibition is 40% in assay [2] and 0% in assay [3]. The outcome in assay [5], in assay [6], in assay [7] and in assay [8] was inactive.
As for `CN(/N=C/c1ccc(Cl)cc1)c1nc(NCCc2ccc(O)cc2)nc(N2CCNCC2)n1`, the growth inhibition in assay [1] is 97% (active); in assay [4], 101% (active). For the same compound, the inhibition is 10% in assay [2] and 4% in assay [3]. Also, the outcome in assay [5], in assay [6], in assay [7] and in assay [8] was inactive.
With `COc1ccccc1CCNc1ncnc2c1[nH]c1ccc(F)cc12`, the figures for the growth inhibition in assay [1] and in assay [4] were 68% (active) and 95% (active), respectively. Further, the inhibition in assay [2] was 49%; in assay [3], 0%. The result in assay [5], in assay [6], in assay [7] and in assay [8] was inactive.
As to `CCN(CC)CCNC(=O)c1ccc(NC(=O)c2ccc(-c3cc(NC(=O)CC4CCCC4)ccc3C)cc2)cc1`, the growth inhibition is 95% (active) in assay [1] and 99% (active) in assay [4]. Also, the inhibition in assay [2] was 12%; in assay [3], -5%. Also, the result in assay [5], in assay [6], in assay [7] and in assay [8] was inactive.
With `CC1CCN(CC[C@H]2CCCN2S(=O)(=O)c2cccc(NC(=O)c3ccc(-c4ccccc4)cc3)c2)CC1`, the growth inhibition was 36% in assay [1] and 87% (active) in assay [4]. In addition, the inhibition is 38% in assay [2] and -6% in assay [3]. Besides, the result in assay [5], in assay [6], in assay [7] and in assay [8] was inactive.
In the case of `COC(=O)C(c1ccc(NC(=O)[C@H](CC(C)C)NC(=O)OC(C)(C)C)cc1)c1ccc(NC(=O)[C@H](CC(C)C)NC(=O)OC(C)(C)C)cc1`, the growth inhibition is 42% in assay [1] and 94% (active) in assay [4]. For the same compound, the inhibition was 0% in assay [2] and 2% in assay [3]. The result in assay [5], in assay [6], in assay [7] and in assay [8] was inactive.
For `COc1ccc(CNCc2ccsc2)cc1-c1ccc(OC)c(S(=O)(=O)NCCN2CCCC2)c1`, the growth inhibition in assay [1] is 62% (active); in assay [4], 97% (active). In addition, the inhibition in assay [2] was 18%; in assay [3] it was 0%. Further, the outcome in assay [5], in assay [6], in assay [7] and in assay [8] was inactive.
Regarding `CO/C(=C/C=C/c1cc2cc(Cl)c(Cl)cc2[nH]1)C(=O)NC1CC(C)(C)N(C)C(C)(C)C1`, the results for the growth inhibition in assay [1] and in assay [4] were 85% (active) and 99% (active), respectively. For the same compound, the inhibition is 58% (active) in assay [2] and -12% in assay [3]. Further, the outcome in assay [5], in assay [6], in assay [7] and in assay [8] was inactive.
With `O=C(c1cccc(-c2ccc(-c3nc4ccc(F)cc4[nH]3)s2)c1)N1CCCCC1CN1CCC(O)C1` (stereo not given), the growth inhibition in assay [1] is 85% (active); in assay [4] it was 101% (active). Also, the figures for the inhibition in assay [2] and in assay [3] were 23% and 2%, respectively. Besides, the outcome in assay [5], in assay [6], in assay [7] and in assay [8] was inactive.
For the compound `COc1ccc2c(=O)c(I)c(C)[nH]c2c1`, the growth inhibition in assay [1] and in assay [4] was 96% (active) in each case. Besides, the inhibition in assay [2] is 27%; in assay [3] it was 4%. Also, the result in assay [5], in assay [6], in assay [7] and in assay [8] was inactive.
On to `Cc1nc2ccc(Nc3nccc(-c4c(-c5cccc(NC(=O)c6c(F)cccc6F)c5)nn5ccccc45)n3)cc2nc1C`, for which the growth inhibition in assay [1] was 45%; in assay [4] it was 91% (active). The values for the inhibition in assay [2] and in assay [3] were 55% (active) and 0%, respectively. Moreover, the result in assay [5], in assay [6], in assay [7] and in assay [8] was inactive.
On to `CC(C)NCc1cccc(-c2cccc(NC(=O)c3cccc(Cl)c3)c2)c1`, for which the growth inhibition in assay [1] is 38%; in assay [4], 98% (active). Moreover, the inhibition in assay [2] is 36%; in assay [3], -10%. For the same compound, the result in assay [5], in assay [6], in assay [7] and in assay [8] was inactive.
For the compound `CCN(CC)Cc1cccc(-c2cc3c(-c4ccc(C(=O)O)c(C(C)C)c4)ccnc3[nH]2)c1OC`, the growth inhibition in assay [1] and in assay [4] was 99% (active) in each case. Further, the figures for the inhibition in assay [2] and in assay [3] were 57% (active) and -2%, respectively. Further, the result in assay [5], in assay [6], in assay [7] and in assay [8] was inactive.
As to `Cc1cc(N2CCOCC2)nc(Nc2ccc(NC(=O)c3cccc4ccccc34)cc2)n1`, the figures for the growth inhibition in assay [1] and in assay [4] were 11% and 95% (active), respectively. The values for the inhibition in assay [2] and in assay [3] were 44% and -1%, respectively. The outcome in assay [5], in assay [6], in assay [7] and in assay [8] was inactive.
As to `O=C(Nc1cccc(-c2cc(-c3c(Cl)cccc3Cl)no2)c1)c1cnc2ccccc2c1`, the figures for the growth inhibition in assay [1] and in assay [4] were 34% and 87% (active), respectively. Besides, the inhibition was -6% in assay [2] and -3% in assay [3]. Also, the result in assay [5], in assay [6], in assay [7] and in assay [8] was inactive.
On to `OC(CNCc1ccccc1OCc1ccccc1)c1cccc(I)c1` (stereo not given), for which the growth inhibition in assay [1] and in assay [4] was 100% (active) throughout. The inhibition was 2% in assay [2] and -1% in assay [3]. For the same compound, the outcome in assay [5], in assay [6], in assay [7] and in assay [8] was inactive.
Take `CC1(C)N=C(N)N=C(N)N1OCCSc1ccccc1`: the growth inhibition in assay [1] and in assay [4] was 95% (active) each time. For the same compound, the inhibition is 68% (active) in assay [2] and 3% in assay [3]. Moreover, the result in assay [5], in assay [6], in assay [7] and in assay [8] was inactive.
For the compound `c1ccc2c(Nc3ccc(OCCOCCOc4ccc(Nc5c6ccccc6nc6ccccc56)cc4)cc3)c3ccccc3nc2c1`, the values for the growth inhibition in assay [1] and in assay [4] were 97% (active) and 101% (active), respectively. Also, the figures for the inhibition in assay [2] and in assay [3] were 38% and 7%, respectively. Moreover, the outcome in assay [5], in assay [6], in assay [7] and in assay [8] was inactive.
With `O=C(/C=C/c1ccc(Cl)c(Cl)c1)NCCCCCN1CCC(NC(=O)c2cccc(Cl)c2)CC1`, the growth inhibition in assay [1] was 23%; in assay [4] it was 98% (active). The inhibition in assay [2] was 12%; in assay [3], -6%. The result in assay [5], in assay [6], in assay [7] and in assay [8] was inactive.
In the case of `CS(=O)(=O)c1ccc(CCNCc2ccc(-c3ccc(CNC4Cc5ccccc5C4)cc3)nc2)cc1`, the growth inhibition was 80% (active) in assay [1] and 100% (active) in assay [4]. The inhibition in assay [2] was 18%; in assay [3] it was -3%. Besides, the result in assay [5], in assay [6], in assay [7] and in assay [8] was inactive.
